Screening data from PubChem.
Sampled rows, rich in hits. Any-hit rate of the full collection: about 19%.
DT40 TDP1 CPT: growth inhibition of DT40 Tdp1-/-;hTDP1 cells with camptothecin (screen for TDP1 inhibitors); chicken DT40 Tdp1-/-;hTDP1 cells + 20 nM CPT, ATP luminescence, 48 h; Potency, µM (highest dose often 46.2 µM), for inactives: at the highest dose activity change, negative = growth inhibition, actives largely listed as inhibitors; 12% of 420,000 active; AID 686979; further: potency means the concentration at half of the fitted maximal effect; on the % scale 0 is the no-effect control and ±100 the full control effect; nearly all actives have a fitted effect of over 55% in size
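Chicken DT40 Tdp1-/- cells complemented with human TDP1, 400 cells/well, exposed to compounds plus 20 nM camptothecin for at least 48 h at 37 C; viability read as ATP content by CellTiter-Glo luminescence.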
SW480 rereplic: inducers of DNA re-replication in SW480 colon cancer cells; SW480 DNA re-replication, Hoechst DNA content imaging, 48 h; Potency, µM (series often up to 46.1 µM), for inactives: at the highest dose re-replication activation, most hits filed as activators; 1.8% of 340,000 active; further: potency means the concentration at half of the fitted maximal effect; % of control where 0% means no effect; nearly all actives have a fitted effect of over 55% in size
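Per well, 250 cells were exposed to pinned compound for 48 hr. Nuclear DNA was visualised with Hoechst (40 min, 37 C) and total object intensity recorded by fluorescence scanning.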
MCF10A rereplic: inducers of DNA re-replication in MCF 10A breast cells; MCF 10A DNA re-replication, Hoechst nuclear intensity, 48 h; 2.9% of 350,000 active; Potency, µM (titrated, usually from 46.1 µM), without a hit: at the top dose activity, positive = re-replication, actives largely listed as activators; further: potency means the concentration at half of the fitted maximal effect; % of control where 0% means no effect; nearly all actives have a fitted effect of over 50% in size
BCR signal inh: inhibitors of chronic active B-cell receptor signaling | ABC-DLBCL IkBa-CBG/CBR reporter, luminescence ratio, 4 h | Potency, µM (titrated, usually from 46.1 µM), without a hit: at the top dose activity change, negative = inhibition, actives largely listed as inhibitors | 0.05% of 340,000 active | AID 493014; active means well fitted inhibition curve with a large enough effect in the signal ratio, with a control signal flat, not every such curve was filed as active; inconclusive means small, poorly fitted or top-dose-only effect, or effect the other way, or a change in a side signal; the % refers to the signal ratio;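 further: potency means the concentration at half of the fitted maximal effect; plate controls were basal doxycycline-induced cells for no effect and cells given 10 µM MG132 for full effect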
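Cell line TMD8 (human ABC DLBCL), stably expressing tet-inducible CBG68-IkBa fusion and CBR; IMDM/0.5% FBS; cpd up to 46 uM; dox induction, 4 h, 37C/5% CO2; dual luminescence; green/red ratio; MG132 control.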
IL1B secr inh: inhibitors of inflammasome signaling (IL-1 beta secretion) | 4.7% of 360,000 active | THP-1 LPS/ATP IL-1B secretion, AlphaLISA, 16 h; active compounds read low | activity change, % at 57.5 µM; in the data active means activity change below about -50%; inconclusive means mostly about -30% to -49%; further: on the % scale 0 is the no-effect control and ±100 the full control effect
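THP-1 cells pretreated 1 hr with compounds (up to 57.5 uM final), then stimulated with LPS (250 ng/mL final) plus ATP (1.25 mM final); secreted IL-1B measured by AlphaLISA after 16 hr, decreased signal indicating inhibition.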
DT40 TDP1 no CPT: qHTS for Inhibitors of human tyrosyl-DNA phosphodiesterase 1 (TDP1): qHTS in cells in absence of CPT. AID 686978, 2013. 15% of 420,000 active. DT40 Tdp1-/- hTDP1 cells, no CPT, ATP luminescence, 48 h. Potency, µM (doses to about 46.2 µM), for the others: top-dose activity change, negative = growth inhibition, most hits filed as inhibitors; further: potency means the concentration at half of the fitted maximal effect; on the % scale 0 is the no-effect control and ±100 the full control effect; nearly all actives have a fitted effect of over 55% in size
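Cells were dispensed at 400 per well, compounds added by pin tool, plates incubated ≥48 hr at 37 °C, then CellTiter-Glo added for 30 min at room temperature before luminescence reading. Line: DT40 Tdp1-/- complemented with hTDP1; camptothecin omitted.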
* = called active by the depositor; [ ] = remark or other dose. Unless noted, the call rests on the fitted dose curve; in most records, active means well fitted curve in the direction sought with a large enough effect; inconclusive means small, poorly fitted or top-dose-only effect, or another doubt; inactive means no such curve, though single readings can be large; an effect the other way counts as inactive or inconclusive.

What do the screens show for `CCCn1c(N)c(C(=O)CN(C)CC(=O)Nc2ccc(C)cc2)c(=O)[nH]c1=O`?
DT40 TDP1 CPT: -10.1%; SW480 rereplic: 19.0%; MCF10A rereplic: 16.4%; BCR signal inh: -1.4%; IL1B secr inh: 10.5; DT40 TDP1 no CPT: -23.8%

How did Cc1ccc2[nH]c3c(c2c1)CN(C(=O)CN1CCCc2ccccc21)CC3 do in these assays?
DT40 TDP1 CPT: 23.1µM*; SW480 rereplic: inconclusive; MCF10A rereplic: 23.1µM*; BCR signal inh: -0.1%; IL1B secr inh: -10.2; DT40 TDP1 no CPT: inconclusive

What do the screens show for `COc1ccc(C2=CC(=O)C[C@H](c3ccc(Cl)cc3)C2)cc1`?
DT40 TDP1 CPT: 16.4µM*; SW480 rereplic: 7.1%[9.22 µM]; MCF10A rereplic: inconclusive; BCR signal inh: 2.1%; IL1B secr inh: 0.0; DT40 TDP1 no CPT: inconclusive

What do the screens show for `Cc1ccc(S(=O)(=O)NCC2(c3ccccc3)CCN(C)CC2)cc1`?
DT40 TDP1 CPT: -12.3%; SW480 rereplic: inconclusive; MCF10A rereplic: 3.5%; BCR signal inh: inconclusive; IL1B secr inh: -65.9*; DT40 TDP1 no CPT: 11.9%

Results for CC(NCC(=O)NC(=O)NCCC1=CCCCC1)c1ccc(S(N)(=O)=O)cc1 (stereo unspecified) ?
DT40 TDP1 CPT: -18.5%; SW480 rereplic: inconclusive; MCF10A rereplic: 0.0%; IL1B secr inh: 20.0; DT40 TDP1 no CPT: -8.6%

What do the screens show for `COc1ccc(Nc2c3c(nc4ccc(NC(=O)/C=C/c5cccc(OC)c5OC)cc24)CCCC3)cc1OC`?
DT40 TDP1 CPT: 2.31µM*; DT40 TDP1 no CPT: 4.61µM*

Results for COc1ccc(OC)c(CN2CCN(C(=O)c3ccc(S(=O)(=O)Nc4ccccc4F)cc3)CC2)c1 ?
DT40 TDP1 CPT: inconclusive; SW480 rereplic: -1.0%; MCF10A rereplic: 1.1%; BCR signal inh: 1.0%; IL1B secr inh: 24.9; DT40 TDP1 no CPT: inconclusive

What do the screens show for `Clc1ccc(CN2CCN(c3ncccn3)CC2)cc1`?
DT40 TDP1 CPT: -25.9%; SW480 rereplic: -12.5%; MCF10A rereplic: 18.0%; BCR signal inh: 1.1%; IL1B secr inh: -10.6; DT40 TDP1 no CPT: -17.0%

How did O=C(Nc1ccccc1SC(=O)c1ccccc1)c1ccccc1 do in these assays?
DT40 TDP1 CPT: 3.26µM*; IL1B secr inh: 20.2; DT40 TDP1 no CPT: 4.61µM*

How did Cc1ccn2c(=O)nc(SCC(=O)N3CCCC3)nc2c1 do in these assays?
DT40 TDP1 CPT: 10.8%; SW480 rereplic: 2.0%; MCF10A rereplic: -2.6%; BCR signal inh: 14.9%; IL1B secr inh: 6.2; DT40 TDP1 no CPT: -7.1%

How did Clc1ccccc1CN1CCN(c2ncccn2)CC1 do in these assays?
DT40 TDP1 CPT: -17.3%; SW480 rereplic: -20.8%; MCF10A rereplic: 0.6%; BCR signal inh: inconclusive; IL1B secr inh: -4.2; DT40 TDP1 no CPT: -22.5%

Results for CC(C)(C)OC(=O)[C@H](Cc1ccccc1)NC(=O)c1[nH]cnc1C(=O)Nc1cccc(Cl)c1 ?
DT40 TDP1 CPT: inconclusive; SW480 rereplic: 6.8%[9.22 µM]; MCF10A rereplic: 14.6µM*; BCR signal inh: inconclusive; IL1B secr inh: -51.4*; DT40 TDP1 no CPT: inconclusive

How did Cc1cc(C)c2oc(-c3cccc(NC(=O)COc4ccc(Cl)cc4C)c3C)nc2c1 do in these assays?
DT40 TDP1 CPT: 5.01µM*; DT40 TDP1 no CPT: -0.9%

What do the screens show for `Cc1ccc(S(=O)(=O)c2nc(-c3cccc(Cl)c3)oc2NCc2ccccc2)cc1`?
DT40 TDP1 CPT: -28.7%; DT40 TDP1 no CPT: inconclusive

How did CCOC(=O)[C@]12CCCC=C1N(Cc1ccccc1)C(=O)[C@H](CC(=O)N1CCCCCC1)C2 do in these assays?
DT40 TDP1 CPT: inconclusive; IL1B secr inh: -20.5; DT40 TDP1 no CPT: inconclusive

Results for Cc1cccc(-n2ncc(C(=O)Nc3ccc4c(c3)OCO4)c2C2CCN(C(=O)OC(C)(C)C)CC2)c1 ?
DT40 TDP1 CPT: 18.4µM*; DT40 TDP1 no CPT: inconclusive

What do the screens show for `Cc1ccc(-n2c(SCC(=O)Nc3cccc(S(=O)(=O)NC4=NCCCCC4)c3)nc3ccccc3c2=O)cc1C`?
DT40 TDP1 CPT: inconclusive; SW480 rereplic: -1.3%; MCF10A rereplic: 12.4%; BCR signal inh: 5.4%; IL1B secr inh: 12.5; DT40 TDP1 no CPT: inconclusive

Results for O=C(CSc1nc2ccc(NC(=O)CSc3nnnn3-c3ccccc3)cc2s1)Nc1ccccc1 ?
DT40 TDP1 CPT: 16.4µM*; SW480 rereplic: 3.5%; MCF10A rereplic: inconclusive; BCR signal inh: -10.8%; IL1B secr inh: 10.3; DT40 TDP1 no CPT: inconclusive

How did O=C(C(=O)N1CCN(c2ccccc2Cl)CC1)c1c[nH]c2ccccc12 do in these assays?
DT40 TDP1 CPT: inconclusive; SW480 rereplic: -11.3%; MCF10A rereplic: inconclusive; BCR signal inh: inconclusive; IL1B secr inh: 6.1; DT40 TDP1 no CPT: inconclusive

What do the screens show for `O=S(=O)(c1ccc(Br)cc1Cl)N1CCN(CCO)CC1`?
DT40 TDP1 CPT: -6.3%; SW480 rereplic: -7.1%; MCF10A rereplic: 6.4%; BCR signal inh: 3.4%; IL1B secr inh: 44.8; DT40 TDP1 no CPT: -5.2%

What do the screens show for `CCc1ccc2[nH]c(=O)c(CN(CCN(C)C)C(=S)NCc3ccco3)cc2c1`?
DT40 TDP1 CPT: inconclusive; SW480 rereplic: -4.3%; MCF10A rereplic: -5.2%; BCR signal inh: inconclusive; IL1B secr inh: -73.9*; DT40 TDP1 no CPT: inconclusive

Results for O=C(NCCCO)C(=O)Nc1cc2c3c(c1)CCN3C(=O)CC2 ?
DT40 TDP1 CPT: 13.4%; SW480 rereplic: -12.4%; MCF10A rereplic: -10.8%; BCR signal inh: -1.7%; IL1B secr inh: 17.0; DT40 TDP1 no CPT: 4.4%

How did CCOC(=O)N1CCN(S(=O)(=O)/C=C/c2ccccc2)CC1 do in these assays?
DT40 TDP1 CPT: -25.6%; SW480 rereplic: -3.7%; MCF10A rereplic: -2.4%; BCR signal inh: -0.8%; IL1B secr inh: -20.9; DT40 TDP1 no CPT: -11.9%

What do the screens show for `Cc1cccn2c(=O)cc(CSc3nnc(NC(=O)C(C)C)s3)nc12`?
DT40 TDP1 CPT: -4.4%; DT40 TDP1 no CPT: -14.2%

How did CC1C=CC(C)C(C(=O)c2ccccc2)C1C(=O)c1ccccc1 (stereo unspecified) do in these assays?
DT40 TDP1 CPT: 13µM*; IL1B secr inh: 26.2; DT40 TDP1 no CPT: 23.1µM*
